From PubChem BioAssay (EPA / NIEHS)
Values joined by “and” are separate entries in the source; they are usually repeats but may differ in a detail not shown here. Equal entries are not always repeated. Inconclusive results are not listed. A structure can be active in one record and inactive in another. Active and inactive are the calls of the source. The calls were made as follows, unless noted: active = hit-call score of the fitted dose curve at least 0.9, where 1 is the maximum; inconclusive = response in the unintended direction; inactive = score below 0.9.

Experiments:
[1] = system: guinea pig Dopamine Transporter (DAT), gene 100714898; assay: NVS_TR_gDAT: NovaScreen (NVS) Transporter Assay for guinea pig Dopamine Transporter (DAT) (AID 2283369);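 also: active compounds lower bound radioligand signal relative to DMSO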
Method in brief: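 Test chemicals were incubated 2 h with guinea pig striatal membranes and a radioligand; bound label was separated by filtration and counted. Screening ran at 25 uM, followed by concentration-response testing to a 50 uM maximum.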

[2] = molecular target: human Dopamine Transporter (DAT), SLC6A3 (gene 6531) (UniProt Q01959); assay: NVS_TR_hDAT: NovaScreen (NVS) Transporter Assay for human Dopamine Transporter (DAT) (AID 2283374);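 also: activity means loss of bound radioligand signal relative to DMSO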
Method in brief: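 Duplicate single-point screening at 25 uM preceded concentration-series follow-up of actives. Binding was measured by competitive displacement of a radioligand from DAT protein, filter-counted by scintillation 1 h after dosing. Decrease relative to DMSO taken as activity.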

[3] = molecular target: human Norepinephrine Transporter (NET), SLC6A2 (gene 6530) (UniProt P23975); assay: NVS_TR_hNET: NovaScreen (NVS) Transporter Assay for human Norepinephrine Transporter (NET) (AID 2283377);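 also: cell-free membrane protein extracted from CHO cells expressing human NET; displacement of radioligand from human NET seen as loss of scintillation signal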
Method in brief: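 Single-concentration duplicate screen at 25 uM, then concentration-response for actives; displacement of specific radioligand from human NET in CHO membrane extracts, filter-based scintillation detection at 1 h relative to DMSO.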

[4] = molecular target: Estrogen receptor (Homo sapiens) (UniProt P03372); assay: OT_ERa_GFPERaERE_0480: Odyssey Thera (OT) 8-hour HeLa Transcription Induction Assay for Estrogen Receptor (AID 2283381; active = hit-call score of the fitted dose curve at least 0.9, where 1 is the maximum; inactive = score below 0.9)
Method in brief: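 Fluorescence microscopy with high-content image analysis measures ERE-driven GFP induction in HeLa cells at 8 h post-dose. Increases fitted against DMSO baseline.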

[5] = molecular target: Estrogen receptor (Homo sapiens) (UniProt P03372); assay: OT_ERa_GFPERaERE_0120: Odyssey Thera (OT) 2-hour HeLa Transcription Induction Assay for Estrogen Receptor (AID 2283382)
Method in brief: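 Fluorescence-microscopy images of the GFP-ERα/ERE reporter, scored by high-content image algorithms, give the readout. HeLa exposure lasted 2 h, and only signal increase over DMSO was fitted.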

[6] = molecular target: Retinoic acid receptor RXR-alpha (Homo sapiens) (UniProt P19793); assay: OT_NURR1_NURR1RXRa_0480: Odyssey Thera (OT) 8-hour HEK293T Protein Complementation Assay for Nurr1/retinoid X receptor (RXR) (AID 2283385)
Method in brief: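 Interaction of Nurr1 with RXRα read as reconstituted reporter fluorescence in a HEK293T fragment-complementation system, 8 h post-treatment; increase over DMSO baseline analysed.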

[7] = molecular target: Retinoic acid receptor RXR-alpha (Homo sapiens) (UniProt P19793); assay: OT_NURR1_NURR1RXRa_1440: Odyssey Thera (OT) 24-hour HEK293T Protein Complementation Assay for Nurr1/retinoid X receptor (RXR) (AID 2283386)
Method in brief: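 Gain in fluorescence, fitted relative to DMSO, reflects Nurr1–RXRα association in HEK293T cells after 24 h dosing. Bait and prey are each linked to a reporter-protein fragment that reassembles on interaction.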

[8] = molecular target: Peroxisome proliferator-activated receptor gamma (Homo sapiens) (UniProt P37231); assay: OT_PPARg_PPARgSRC1_0480: Odyssey Thera (OT) 8-hour Protein-Complementation Assay for Peroxisome Proliferator-activated Receptor Gamma / SRC-1 Co-activator (AID 2283387);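 also: nuclear to cytoplasmic split Venus YFP fluorescence ratio reporting PPARg SRC-1 interaction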
Method in brief: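 Read-out: 488 nm N/C fluorescence ratio from complemented Venus YFP fragments, ≥350 cells per image, gain-of-signal fitted against DMSO baseline. Fusions of PPARg/SRC-1 with IFP1/IFP2 expressed transiently in HEK293T; compounds applied 8 h.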

[9] = molecular target: Estrogen receptor beta (Homo sapiens) (UniProt Q92731); assay: OT_ER_ERbERb_1440: Odyssey Thera (OT) 24-hour HEK293T Protein-Complementation Assay for Estrogen Receptor-beta/-beta Homodimer (AID 2283380);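 also: fluorescence gain from ER beta LBD homodimer complementation read by laser scanning cytometry; scored as signal increase over DMSO baseline for both agonists and antagonists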
Method in brief: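 Fluorescence increase, nuclear for agonists or whole-cell for antagonists, relative to DMSO vehicle, quantified by laser scanning cytometer after fixation and Draq5 staining. Readout from 24 h treatment of HEK293T cells carrying complementation-paired ER beta LBD (aa 310-547).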

[10] = molecular target: guinea pig Sigma Receptor, Non-selective Binding, SIGMAR1 (gene 100135589) (UniProt Q60492); assay: NVS_OR_gSIGMA_NonSelective: NovaScreen (NVS) Nuclear Receptor Binding Assay for guinea pig Sigma Receptor, Non-selective Binding (AID 2283367)
Method in brief: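 Guinea pig brain membrane sigma sites were labelled with a radioligand, and bound radioactivity was counted after filtration 1 h post-dose. Compounds were screened at 25 uM in duplicate, then retested as concentration series when active.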

[11] = molecular target: human Serotonin Transporter (SERT), SLC6A4 (gene 6532) (UniProt P31645); assay: NVS_TR_hSERT: NovaScreen (NVS) Transporter Assay for human Serotonin Transporter (SERT) (AID 2283372)
Method in brief: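 Human platelet membrane preparation; displacement of radioligand from serotonin transporter measured after 1 h by filtration and scintillation counting. Single 25 uM duplicate screen, then concentration series for actives, with DMSO as negative baseline.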

[12] = molecular target: rat Serotonin Transporter (SERT), Slc6a4 (gene 25553) (UniProt P31652); assay: NVS_TR_rSERT: NovaScreen (NVS) Transporter Assay for rat Serotonin Transporter (SERT) (AID 2283375)
Method in brief: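 Steps: rat forebrain membranes dosed with chemical (25 uM duplicate primary; concentration series for actives); 1 h incubation; labelled ligand bound, filtered, counted by scintillation. Activity scored as signal loss vs DMSO.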

[13] = molecular target: Agonist Androgen Response Element (ARE), AR (gene 367) (UniProt P10275); assay: OT_AR_ARELUC_AG_1440: Odyssey Thera (OT) 24-hour CHO-K1 Luciferase Assay for Agonist Androgen Response Element (ARE) (AID 2283379)
Method in brief: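 Readout: luciferase bioluminescence from CHO-K1 ARE-luc cells, measured 24 h post-dosing; agonism = increased mean luminescence vs DMSO controls, fitted in positive direction.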

[14] = molecular target: Nuclear receptor subfamily 1 group I member 2 (Homo sapiens) (UniProt O75469); assay: NVS_NR_hPXR: NovaScreen (NVS) Nuclear Receptor Binding Assay for human Pregnane X Receptor (PXR) (AID 2283365);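 also: a drop in FRET signal versus DMSO baseline means the compound binds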
Method in brief: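 Binding was measured by time-resolved fluorescence resonance energy transfer after a 2 h exposure of extracted human PXR protein without cells. Compounds were first tested at 25 uM in duplicate, with concentration series for actives; DMSO defined baseline.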

[15] = molecular target: Peroxisome proliferator-activated receptor gamma (Homo sapiens) (UniProt P37231); assay: NVS_NR_hPPARg: NovaScreen (NVS) Nuclear Receptor Binding Assay for human Peroxisome Proliferator-activated Receptor gamma (PPARg) (AID 2283370)
Method in brief: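 Fluorescence polarization measures competitive binding to extracted PPARg in a cell-free format. Reading is taken at 2 h; activity is signal loss relative to DMSO. Screening at 25 uM in duplicate preceded confirmatory dose series.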

[16] = system: rat Norepinephrine Transporter (NET), gene 83511; assay: NVS_TR_rNET: NovaScreen (NVS) Transporter Assay for rat Norepinephrine Transporter (NET) (AID 2283373)
Method in brief: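 Competitive radioligand displacement at the rat NET using forebrain membrane preparations, 1 h incubation, filter-based scintillation readout. Primary testing in duplicate at a single 25 uM concentration; confirmed actives retested across concentrations.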

[17] = molecular target: Bile acid receptor (Homo sapiens) (UniProt Q96RI1); assay: OT_FXR_FXRSRC1_0480: Odyssey Thera (OT) 8-hour HEK293T Protein-Complementation Assay for Farnesoid X receptor/SRC-1 Co-activator (AID 2283383)
Method in brief: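 Binding of FXR to coactivator SRC-1 was read as fluorescence from a reconstituted split reporter in HEK293T cells, 8 h after chemical addition. Only increases in signal versus DMSO were fit.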

[18] = molecular target: Bile acid receptor (Homo sapiens) (UniProt Q96RI1); assay: OT_FXR_FXRSRC1_1440: Odyssey Thera (OT) 24-hour HEK293T Protein-Complementation Assay for Farnesoid X receptor/SRC-1 Co-activator (AID 2283384)
Method in brief: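 Protein-fragment complementation: FXR and SRC-1 fused to reporter fragments that reassemble on interaction, read by fluorescence intensity. Human HEK293T cells measured 24 h post-dose; positive-direction fit versus DMSO.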

[19] = molecular target: mouse Estrogen Receptor alpha (Era), Esr1 (gene 13982) (UniProt P19785); assay: NVS_NR_mERa: NovaScreen (NVS) Nuclear Receptor Binding Assay for mouse Estrogen Receptor alpha (Era) (AID 2283378);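 also: hit means loss of bound radioligand signal relative to DMSO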
Method in brief: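 Test chemicals competed against a specific radioligand for binding to cell-free mouse Era. Duplicate wells at 25 uM were read 18 hours later by filter-based radiodetection, with loss of signal against DMSO scored as activity.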

Measured: AC50

Chain of Retinoic acid receptor RXR-alpha (Homo sapiens) (P19793 whole entry, looked up, the tested form may be a part): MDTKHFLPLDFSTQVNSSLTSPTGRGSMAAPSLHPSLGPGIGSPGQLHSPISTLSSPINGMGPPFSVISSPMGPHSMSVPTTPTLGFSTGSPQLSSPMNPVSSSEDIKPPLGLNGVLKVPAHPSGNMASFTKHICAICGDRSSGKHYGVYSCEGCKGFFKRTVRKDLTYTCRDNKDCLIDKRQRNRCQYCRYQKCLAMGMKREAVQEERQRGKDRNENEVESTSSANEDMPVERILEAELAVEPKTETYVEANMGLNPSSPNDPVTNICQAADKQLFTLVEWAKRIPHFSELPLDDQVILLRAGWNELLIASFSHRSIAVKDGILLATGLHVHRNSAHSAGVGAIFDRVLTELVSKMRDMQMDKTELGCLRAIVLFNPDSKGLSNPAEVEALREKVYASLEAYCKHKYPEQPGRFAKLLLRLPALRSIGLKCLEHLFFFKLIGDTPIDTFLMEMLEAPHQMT
Chain of rat Serotonin Transporter (SERT), Slc6a4 (gene 25553) (P31652 whole entry, looked up): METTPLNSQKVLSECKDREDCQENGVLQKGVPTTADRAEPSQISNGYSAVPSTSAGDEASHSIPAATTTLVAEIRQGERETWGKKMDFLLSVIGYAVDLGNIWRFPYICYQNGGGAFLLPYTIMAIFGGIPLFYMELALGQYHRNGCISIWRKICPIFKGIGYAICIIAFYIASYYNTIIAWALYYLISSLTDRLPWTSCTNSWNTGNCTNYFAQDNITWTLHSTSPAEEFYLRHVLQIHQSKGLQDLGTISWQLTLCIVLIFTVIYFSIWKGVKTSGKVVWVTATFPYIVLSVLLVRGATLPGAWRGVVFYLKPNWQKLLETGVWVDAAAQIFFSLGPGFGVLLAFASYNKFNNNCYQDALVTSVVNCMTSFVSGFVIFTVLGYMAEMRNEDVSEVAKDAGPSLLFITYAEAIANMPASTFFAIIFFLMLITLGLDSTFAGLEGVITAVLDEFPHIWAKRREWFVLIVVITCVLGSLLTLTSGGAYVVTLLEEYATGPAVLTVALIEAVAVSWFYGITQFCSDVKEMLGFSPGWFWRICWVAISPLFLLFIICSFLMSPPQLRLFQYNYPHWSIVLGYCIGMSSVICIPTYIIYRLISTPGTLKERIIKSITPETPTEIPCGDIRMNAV
Chain of human Norepinephrine Transporter (NET), SLC6A2 (gene 6530) (P23975 whole entry, looked up): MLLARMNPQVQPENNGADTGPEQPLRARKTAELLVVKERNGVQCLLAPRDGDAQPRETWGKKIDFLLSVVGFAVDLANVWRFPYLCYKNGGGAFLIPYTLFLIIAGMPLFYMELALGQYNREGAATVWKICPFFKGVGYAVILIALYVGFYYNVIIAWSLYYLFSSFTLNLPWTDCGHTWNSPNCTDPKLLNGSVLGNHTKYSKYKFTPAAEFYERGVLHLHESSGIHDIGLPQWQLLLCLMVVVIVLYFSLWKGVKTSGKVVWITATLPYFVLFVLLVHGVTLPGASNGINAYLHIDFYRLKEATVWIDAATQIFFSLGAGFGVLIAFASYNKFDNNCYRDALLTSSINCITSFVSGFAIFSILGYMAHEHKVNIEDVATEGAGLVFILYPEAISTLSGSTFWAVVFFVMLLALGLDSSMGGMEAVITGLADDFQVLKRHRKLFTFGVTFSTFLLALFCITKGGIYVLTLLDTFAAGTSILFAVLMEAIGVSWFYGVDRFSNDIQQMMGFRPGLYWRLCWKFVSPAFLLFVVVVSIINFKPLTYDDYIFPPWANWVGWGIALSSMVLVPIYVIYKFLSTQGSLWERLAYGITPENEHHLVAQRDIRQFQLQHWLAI
Chain of Estrogen receptor (Homo sapiens) (P03372 whole entry, looked up): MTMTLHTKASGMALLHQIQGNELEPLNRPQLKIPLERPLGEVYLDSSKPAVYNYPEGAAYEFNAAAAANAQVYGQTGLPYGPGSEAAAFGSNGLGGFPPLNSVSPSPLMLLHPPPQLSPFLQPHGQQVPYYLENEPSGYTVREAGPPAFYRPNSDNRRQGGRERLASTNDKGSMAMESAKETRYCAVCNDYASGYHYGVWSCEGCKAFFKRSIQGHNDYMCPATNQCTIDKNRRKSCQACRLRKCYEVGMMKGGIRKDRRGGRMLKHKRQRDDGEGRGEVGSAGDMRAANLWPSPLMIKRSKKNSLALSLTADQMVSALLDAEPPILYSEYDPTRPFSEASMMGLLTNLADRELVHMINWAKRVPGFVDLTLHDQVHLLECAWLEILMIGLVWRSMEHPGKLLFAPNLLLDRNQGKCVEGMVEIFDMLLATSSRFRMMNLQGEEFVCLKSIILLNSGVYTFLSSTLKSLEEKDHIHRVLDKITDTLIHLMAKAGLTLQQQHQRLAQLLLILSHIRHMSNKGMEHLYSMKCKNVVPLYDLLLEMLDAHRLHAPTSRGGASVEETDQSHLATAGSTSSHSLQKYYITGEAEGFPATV
Chain of Bile acid receptor (Homo sapiens) (Q96RI1 whole entry, looked up, the tested form may be a part): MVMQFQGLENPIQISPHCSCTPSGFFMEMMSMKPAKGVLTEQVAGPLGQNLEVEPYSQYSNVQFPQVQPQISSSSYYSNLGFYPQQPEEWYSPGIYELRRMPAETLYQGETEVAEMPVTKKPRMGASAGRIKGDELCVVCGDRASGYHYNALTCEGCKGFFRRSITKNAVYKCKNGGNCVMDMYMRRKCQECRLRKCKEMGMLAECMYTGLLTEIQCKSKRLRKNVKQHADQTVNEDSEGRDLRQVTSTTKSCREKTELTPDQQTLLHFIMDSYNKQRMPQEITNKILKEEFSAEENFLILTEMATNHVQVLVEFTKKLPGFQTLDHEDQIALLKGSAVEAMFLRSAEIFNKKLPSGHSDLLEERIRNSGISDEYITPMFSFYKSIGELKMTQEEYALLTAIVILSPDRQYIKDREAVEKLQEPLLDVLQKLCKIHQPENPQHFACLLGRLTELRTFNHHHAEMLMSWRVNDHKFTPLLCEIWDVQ
Chain of human Serotonin Transporter (SERT), SLC6A4 (gene 6532) (P31645 whole entry, looked up): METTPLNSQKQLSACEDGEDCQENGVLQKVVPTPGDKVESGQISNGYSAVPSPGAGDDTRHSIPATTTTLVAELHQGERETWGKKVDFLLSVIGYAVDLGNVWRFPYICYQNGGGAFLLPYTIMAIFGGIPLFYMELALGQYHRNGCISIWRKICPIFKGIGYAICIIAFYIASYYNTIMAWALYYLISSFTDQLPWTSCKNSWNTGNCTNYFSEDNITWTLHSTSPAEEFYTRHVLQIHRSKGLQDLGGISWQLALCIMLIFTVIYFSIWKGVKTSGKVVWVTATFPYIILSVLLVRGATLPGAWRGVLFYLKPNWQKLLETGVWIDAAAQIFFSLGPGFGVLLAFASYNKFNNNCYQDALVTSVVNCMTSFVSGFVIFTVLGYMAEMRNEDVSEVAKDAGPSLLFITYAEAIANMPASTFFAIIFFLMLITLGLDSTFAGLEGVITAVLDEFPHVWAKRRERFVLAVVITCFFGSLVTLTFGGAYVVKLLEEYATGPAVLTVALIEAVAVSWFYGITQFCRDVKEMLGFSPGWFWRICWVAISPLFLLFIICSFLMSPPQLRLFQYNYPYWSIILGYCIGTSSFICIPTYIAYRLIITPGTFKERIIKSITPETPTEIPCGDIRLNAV
Chain of Nuclear receptor subfamily 1 group I member 2 (Homo sapiens) (O75469 whole entry, looked up): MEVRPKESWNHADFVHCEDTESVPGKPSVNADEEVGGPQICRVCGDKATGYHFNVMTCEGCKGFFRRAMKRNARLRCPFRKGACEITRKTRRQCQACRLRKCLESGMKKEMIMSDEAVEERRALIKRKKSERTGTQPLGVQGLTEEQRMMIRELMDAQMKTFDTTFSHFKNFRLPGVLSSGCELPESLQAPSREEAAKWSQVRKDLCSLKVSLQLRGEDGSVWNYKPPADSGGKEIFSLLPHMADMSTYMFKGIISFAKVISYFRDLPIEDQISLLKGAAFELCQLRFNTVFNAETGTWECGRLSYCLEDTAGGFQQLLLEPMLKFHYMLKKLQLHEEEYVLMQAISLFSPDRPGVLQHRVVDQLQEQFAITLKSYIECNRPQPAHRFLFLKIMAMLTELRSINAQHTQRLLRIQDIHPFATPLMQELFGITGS
Chain of Agonist Androgen Response Element (ARE), AR (gene 367) (P10275 whole entry, looked up): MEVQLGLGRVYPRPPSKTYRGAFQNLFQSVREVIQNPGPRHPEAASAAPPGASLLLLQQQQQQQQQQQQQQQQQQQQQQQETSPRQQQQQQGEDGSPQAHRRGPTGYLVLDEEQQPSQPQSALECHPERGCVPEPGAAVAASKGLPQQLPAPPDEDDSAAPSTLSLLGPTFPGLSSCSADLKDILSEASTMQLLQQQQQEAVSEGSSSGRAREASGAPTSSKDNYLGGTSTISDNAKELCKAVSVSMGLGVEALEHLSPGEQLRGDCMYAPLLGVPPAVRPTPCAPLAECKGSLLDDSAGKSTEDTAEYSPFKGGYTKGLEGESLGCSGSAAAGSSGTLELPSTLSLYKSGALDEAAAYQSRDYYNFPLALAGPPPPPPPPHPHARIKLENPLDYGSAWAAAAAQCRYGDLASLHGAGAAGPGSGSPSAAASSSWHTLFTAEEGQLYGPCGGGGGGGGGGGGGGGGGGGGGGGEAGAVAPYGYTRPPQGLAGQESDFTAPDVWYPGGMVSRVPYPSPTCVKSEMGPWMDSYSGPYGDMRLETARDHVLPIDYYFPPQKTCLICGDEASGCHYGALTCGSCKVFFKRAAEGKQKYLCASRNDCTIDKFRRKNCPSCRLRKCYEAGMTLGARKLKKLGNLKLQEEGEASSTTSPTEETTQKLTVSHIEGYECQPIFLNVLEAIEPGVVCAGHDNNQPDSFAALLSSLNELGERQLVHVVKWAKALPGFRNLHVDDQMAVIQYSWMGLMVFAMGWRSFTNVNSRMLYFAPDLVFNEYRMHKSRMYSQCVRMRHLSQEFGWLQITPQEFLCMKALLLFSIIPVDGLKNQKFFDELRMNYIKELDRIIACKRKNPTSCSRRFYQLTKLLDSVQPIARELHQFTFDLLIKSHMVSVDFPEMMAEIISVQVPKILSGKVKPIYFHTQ
Chain of guinea pig Sigma Receptor, Non-selective Binding, SIGMAR1 (gene 100135589) (Q60492 whole entry, looked up): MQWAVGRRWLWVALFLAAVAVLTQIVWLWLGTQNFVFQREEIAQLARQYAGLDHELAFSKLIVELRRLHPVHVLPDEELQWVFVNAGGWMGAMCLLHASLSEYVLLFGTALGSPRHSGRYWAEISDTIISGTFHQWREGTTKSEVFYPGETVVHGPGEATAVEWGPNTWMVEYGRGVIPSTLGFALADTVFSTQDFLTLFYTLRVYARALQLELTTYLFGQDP

Nc1ccc(Nc2ccccc2)cc1
inactive: [4] | [5] | [6] | [7] | [8]
active: [1] 25 µM | [2] 7.42 µM | [3] 6.87 µM

CCn1nc(Cc2ccccc2)cc1C1CCN(C[C@H]2C[C@H](N(C)[C@@H](C(=O)O)C(C)C)C[C@@H]2c2cccc(F)c2)CC1
active: [1] 13.8 µM | [2] 9.06 µM | [3] 11 µM
inactive: [9] | [4] | [5] | [6] | [7] | [8]

CCCN(C1CCN(C(=O)C2CCNCC2)CC1)[C@@H]1CCc2ccc(OC)cc2C1
inactive: [13] | [8]
active: [10] 7.69 µM | [11] 10.3 µM | [12] 3.7 µM | [9] 59.7 µM | [6] 87.3 µM | [7] 64.8 µM

CC(C)CC(C)(O)C#CC(C)(O)CC(C)C (stereo unspecified)
active: [10] 15 µM
inactive: [9] | [6] | [8]

C=CCCCCCCCCC(=O)O
inactive: [14] | [9] | [4] | [5] | [6] | [7] | [8]

O=c1[nH]c2ccc(S(=O)CCN3CCC(Cc4ccc(F)cc4)CC3)cc2o1 (stereo unspecified)
inactive: [15] | [9] | [4] | [5] | [6] | [7] | [8]
active: [10] 0.339 µM | [1] 6.75 µM | [2] 3.16 µM | [12] 0.403 µM | [3] 2.28 µM

NC(=O)NO
inactive: [14] | [9] | [6] | [7]

O=C(O)c1cc(N=Nc2ccc(S(=O)(=O)Nc3ccccn3)cc2)ccc1O
inactive: [14] | [15] | [9] | [6] | [7] | [8]

CCOC(=O)COc1ccc2c(c1)CC(NCC(O)c1cccc(Cl)c1)CC2 (stereo unspecified)
inactive: [10] | [11] | [16] | [5] | [8]
active: [1] 10.6 µM | [2] 0.124 µM | [12] 4.63 µM | [3] 0.312 µM | [4] 69.3 µM | [6] 154 nM and 591 nM | [7] 10.7 µM and 10.3 µM

Nc1cccc(N)c1
active: [18] 78.8 µM
inactive: [14] | [9] | [17] | [6] | [7] | [8]

Cc1ccc(C)c(O)c1
active: [10] 8.63 µM
inactive: [17] | [18] | [6] | [7] | [8]

Cc1[nH]cnc1C[C@H]1CCc2c(C)c3ccccc3n2C1=O
inactive: [9] | [6]
active: [10] 10 µM | [1] 12.7 µM | [11] 8.03 µM | [16] 8.58 µM | [2] 11.6 µM | [12] 7.59 µM | [3] 7.21 µM

CCN(C(=O)c1cc(C)cc(OC[C@H](C)Nc2ccncc2)c1)C(C)C
inactive: [15] | [9] | [8]
active: [10] 6.22 µM

CC1(C)C(=O)N(Br)C(=O)N1Br
inactive: [14] | [15] | [13] | [9] | [17] | [18] | [6] | [7] | [8]

CC[C@H]1CC[C@H](NCc2cc3c(cc2OC)[C@H]2C[C@H]2C(=O)N3C)[C@H](c2ccccc2)N1
active: [10] 10.9 µM | [16] 25 µM | [3] 11.3 µM
inactive: [9] | [4] | [5] | [6] | [7] | [8]

CN(C)c1ccc(Cc2ccc(N(C)C)cc2)cc1
active: [10] 5.19 µM | [17] 28 µM | [6] 35.1 µM
inactive: [14] | [9] | [18] | [6] | [7] | [8]

COc1cccc(-c2ccc(/C=C\CN3CCCCCC3)cc2Cl)c1
active: [10] 0.0104 µM | [1] 14.5 µM | [16] 9.83 µM | [2] 5.87 µM | [3] 2.67 µM | [6] 10.3 µM
inactive: [14] | [15] | [12] | [19] | [9] | [4] | [5] | [8]

Cc1ccc(N)cc1O
inactive: [14] | [13] | [9] | [4] | [5] | [6] | [7] | [8]
active: [7] 50 µM
